The full list was thinned out, with hits kept by preference.
EZH2 inh – EZH2 (human) methyltransferase inhibition | Q15910 | PRC2 H3K27 methylation, DELFIA TRF, 1 h | hit rate 0.35% among 57,000 | AID 651548 | inhibition, % at 12.5 µM;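 active means mean inhibition of replicates at least 50% and every single replicate also reaching 50%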;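 further: dimethyl H3K27 on biotinylated H3 21-44 peptide detected by antibody; plate controls were median neutral control wells for no effect and median positive control wells for full effect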
Active calls of the source: *.

SMILES	EZH2 inh
Nc1ccc2nc(SCC(=O)Nc3ccc(Oc4ccccc4)cc3)sc2c1	33.7
C[C@@H]1CN([C@H](C)CO)S(=O)(=O)c2ccc(/C=C/c3ccccc3)cc2O[C@H]1CN(C)Cc1ccccc1	10.2
COc1ccc(NC(=O)CSc2nc3sc(C)c(C)c3c(=O)n2-c2ccccc2)c([N+](=O)[O-])c1	-7.4
O=C(NCSCc1cccc(C(F)(F)F)c1)Nc1ccc(F)c(Cl)c1	56.2*
COc1ccc(N(C(C)C(=O)N2CCOCC2)S(C)(=O)=O)cc1 (stereo not given)	0.7
COC(=O)c1ccccc1NC(=O)c1ccc(NC(=O)COc2ccccc2)cc1	9.7
COc1ccc(OCC(=O)Nc2sc3c(c2C#N)CCC3)cc1	13.5
CC1C(=O)C23CC(O)C4C(C)(C(=O)OC5OC(CO)C(O)C(O)C5O)CCCC4(C)C2(O)CCC1C3 (stereo not given)	0.0
Cc1cccc(N=C2NC(=O)/C(=C/c3ccc(F)cc3)S2)c1C	42.1
O=C(NO)c1ccc(C(=O)N/N=C/c2c(O)cc(O)cc2O)cc1	40.2
S=C(NCC1CCCO1)Nc1cccc(Cn2cc(Cl)cn2)c1 (stereo not given)	-3.5
S=C(Nc1ccc(Cl)cc1)N1CCN=C1Nc1ccc(Cl)cc1	11.4
Cc1cc(O)c(C)c2c1Oc1c(C)c(O)cc(C)c1C(=O)O2	-30.7
C#CCN(O[C@@H](/C=C/[C@@H](O)Cc1ccccc1)C1CC1)[C@@H](Cc1ccc(N=[N+]=[N-])cc1)C(=O)OC	28.1
CSc1nc2n(n1)C(=O)CC(C)(C)N2	-29.0
COc1ccc(NC(=O)CN2C(=O)c3cccc4cccc2c34)cc1OC	-19.4
O=C(O)Cc1cccc(OCCCN(Cc2cccc(C(F)(F)F)c2Cl)CC(c2ccccc2)c2ccccc2)c1	84.6*
COc1cc(O)cc2c1C(=O)OC(C)C2 (stereo not given)	11.9
O=C(O)CCSc1nc(-c2ccccc2)c(-c2ccccc2)[nH]1	-2.6
COc1ccc([Si](C)(C)[C@@H]2[C@@H](CCO)O[C@]3(C(=O)N(C)c4c(Br)cc(C)cc43)[C@H]2C)cc1	51.6*
CC(=O)c1cccc(NC(=O)C2CCCN(S(=O)(=O)c3ccc(Cl)cc3)C2)c1 (stereo not given)	7.3
COC(=O)c1ccccc1NC(=O)c1ccc(COc2ccccc2)o1	53.2*
CCOc1ccc(NC(=O)CC2C(=O)NCCN2C(=O)c2ccccc2)cc1 (stereo not given)	-4.7
Cc1c(NC(=O)COc2ccc(C(C)C)cc2)cccc1C(=O)O	0.1
Cc1cccc(-c2nnc(SCC(=O)c3ccccc3)n2-c2ccccc2)c1	-5.9
SMILES	EZH2 inh
COc1ccccc1-c1nnc(SCC(=O)Nc2ccc(Cl)cc2Cl)n1-c1ccccc1	36.4
COc1ccccc1-c1cc(-c2ccccc2)nc(SCC(=O)c2cc3ccccc3oc2=O)c1C#N	-12.1
Cc1cc(C(F)(F)F)nc(SCC(=O)N2c3ccccc3Sc3ccccc32)n1	31.9
CCOc1ccccc1OCC(=O)Nc1ccccc1[N+](=O)[O-]	23.8
COC(=O)c1ccccc1NC(=O)CCSc1ccc(C)cc1	54.3*
COc1c(O)ccc(C(c2cn(C)c3ccccc23)c2cn(C)c3ccccc23)c1[N+](=O)[O-]	-2.1
N#C/C(=C\c1ccc(O)c(O)c1)C(=O)c1ccc(O)c(O)c1	93.5*
CC(C(=O)Nc1cccc(C(F)(F)F)c1)N(c1ccc(Cl)cc1)S(C)(=O)=O (stereo not given)	-5.3
COc1cccc(C#Cc2cnc3c(c2)C(=O)N([C@@H](C)CO)C[C@@H](C)[C@@H](CN(C)C(=O)C2CCCCC2)O3)c1	-10.0
O=C(NC1CCN(Cc2ccccc2)CC1)c1ccc(NS(=O)(=O)c2cccs2)cc1	-12.8
COC(=O)c1ccccc1NC(=O)Cn1c(C)ccc1C	-8.0
Cc1ccnc(NC(c2cccc(F)c2)c2ccc3ccc(C)nc3c2O)c1 (stereo not given)	4.1
COc1c2ccoc2cc2oc(=O)ccc12	51.7*
Cc1nc(SCC(=O)Nc2ccc(Oc3ccccc3)cc2)n[nH]1	17.7
CC(C)(C)c1ccc(-c2ncon2)cc1Cn1nnc(-c2cccc(C(F)(F)F)c2)n1	3.9
Cn1c2ccccc2c2nnc(SCC(=O)Nc3ccc(Cl)cc3)nc21	-7.1
N#C/C(=C/c1ccc(O)c(O)c1)C(=O)Nc1ccccc1	17.5
COc1cc(O)c(C(=O)/C=C/c2ccc(OC)c(OC)c2)c(OC)c1	8.6
Cc1cc(C)n2nc(SCC(=O)Nc3cccc([N+](=O)[O-])c3)nc2n1	2.9
Cc1cc(C)c(C#N)c(SCC(=O)Nc2sc3c(c2C#N)CCC3)n1	5.9
COc1ccc(OC)c(NC(=O)COc2ccc(C(C)(C)C)cc2)c1	35.3
COc1ccc2cc(CCC(C)=O)ccc2c1	19.6
CC(C)C1CCC2(C)CCC(O)C(C)(O)C2C1OC(=O)/C=C/c1ccccc1 (stereo not given)	4.7
CCOc1cc(/C=C2\SC(=S)NC2=O)cc(Cl)c1OC(=O)c1ccc(OC)cc1	66.9*
Cc1cc(NC(=O)CSc2nnc(-c3ccccc3Cl)n2C)ccc1Br	5.0
COc1cc(/C=C/C(=O)O[C@@H]2C[C@@](O)(C(=O)O)C[C@@H](O)[C@@H]2O)ccc1O	89.8*
COc1ccc(NC(=O)Cn2cnc3sc(-c4ccccc4)cc3c2=O)cc1	6.4
COC(=O)c1ccc(NC(=O)CCC(=O)c2ccc(C)cc2C)cc1	10.3
COc1ccc(-n2c(SCC(=O)Nc3ccc(C)c(C)c3)nnc2-c2ccccc2)cc1	-1.6
COc1cc(OC)cc(-c2nnc(SCC(=O)Nc3sc4c(c3C#N)CCCC4)o2)c1	67.7*

High-throughput results as filed in PubChem.
